Consider 8 compounds from PubChem BioAssay (Tox21).

Results filed as inconclusive are left out. Some structures have more than one record in an assay (separate samples or runs), and their calls can disagree. Activity calls are given as the source filed them. Unless noted, calls come from the whole dose curve.

Assay [1] is described as follows: Nuclear factor erythroid 2-related factor 2/antioxidant responsive element (Nrf2/ARE) small molecule agonists: qHTS cell viability counter screen in human keratinocytes (AID 1919968; active = well fitted curve in the direction sought with a large enough effect in the repeat runs; an effect the other way counts as inactive or inconclusive; note: nearly all actives have a fitted effect of over 55% in size; note: potency is the fitted concentration of half-maximal effect). The essentials:
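KeratinoSens HaCaT cells, 1,500/well, preincubated 5 h, then exposed to compounds in DMSO for 23 h at 37 C/5% CO2. Viability read as CellTiter-Fluor fluorescence after 1 h, in the same wells as the ARE-luciferase read.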

Assay [2] is described as follows: Nuclear factor erythroid 2-related factor 2/antioxidant responsive element (Nrf2/ARE) small molecule agonists: luciferase reporter gene qHTS assay in human keratinocytes (AID 1919969). Note: nearly all actives have a fitted effect of over 35% in size. Note: potency is the fitted concentration of half-maximal effect.
Assay [3] deals with Gonadotropin-releasing hormone receptor (Homo sapiens) (UniProt P30968). The assay can be described thus: Human gonadotropin-releasing hormone receptor (GnRHR) small molecule agonists, calcium flux assay in GnRHR-HEK293 cells (AID 1920063). Note: nearly all actives have a fitted effect of over 35% in size. Put shortly:
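HEK293 cells stably expressing human GnRHR were dye-loaded for 1 h at 37 C. Compound was added in agonist mode and fluorescence (Ex/Em 480/540) recorded kinetically for 3 min. Fifteen concentrations, triplicates.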

In assay [4] the target is KiSS-1 receptor (Homo sapiens) (UniProt Q969F8). The assay can be described thus: Human kisspeptin (KISS1R) small molecule agonists, calcium flux assay in KISS1R-HEK293 cells (AID 1920064; active = well fitted curve in the direction sought with a large enough effect in the repeat runs; an effect the other way counts as inactive or inconclusive). Put shortly:
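HEK293 cells stably expressing human KISS1R were loaded with calcium dye for 1 h at 37 C, then given compound; fluorescence (Ex/Em 480/540) was read kinetically for 3 min. Fifteen concentrations, triplicate.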

Assay [5] can be described thus: G protein-coupled receptor (GPCR) small molecule agonists, calcium flux assay: HEK293 wild type cell line counter screen (AID 1920065). Put shortly: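 Wild-type HEK293 cells plated 18 h, loaded with calcium dye 1 h at 37 C, then compounds added in agonist mode (ATP as positive control). Kinetic fluorescence Ex/Em 480/540 recorded 3 min at 1 sec intervals; 15 concentrations, triplicate.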

Assay [6] is described as follows: p53 small molecule agonists, cell-based qHTS assay with human liver microsomes (AID 1963577). Put shortly: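 Fluorescence of the beta-lactamase reporter in p53RE-bla cells, detected with LiveBLAzer substrate (2 h, room temperature, dark), served as the read-out after 16 h compound exposure at 37 C with human liver microsomes and NADPH, each 0.5 mg/mL final.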
A short description of assay [7]: p53 small molecule agonists, cell-based qHTS assay with rat liver microsomes (AID 1963578). The essentials: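 Cells carrying a p53 response element–beta-lactamase reporter were plated and rested 5 h, then dosed with compound in DMSO plus rat liver microsomes and NADPH, each at 0.5 mg/mL final. After 16 h at 37 C, LiveBLAzer substrate was added for 2 h.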
A short description of assay [8]: p53 small molecule agonists, cell-based qHTS assay with human liver microsomes: qHTS cell viability counter screen (AID 1963579). Note: nearly all actives have a fitted effect of over 45% in size. The essentials: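 Cytotoxicity counter screen: p53RE-bla, 4,000 cells/well; 5 h settle, 37 C/5% CO2; cpd + HLM 0.5 mg/mL + NADPH 0.5 mg/mL (final); 16 h, 37 C; CellTiter-Glo, 30 min RT, luminescence.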
A short description of assay [9]: p53 small molecule agonists, cell-based qHTS assay: qHTS cell viability counter screen (AID 1963581). Note: nearly all actives have a fitted effect of over 45% in size. Put shortly: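 p53RE-bla HCT-116 cells, compounds added 5 h after plating and incubated 16 h at 37 C. Cytotoxicity measured in the same wells as intracellular ATP by CellTiter-Glo luminescence after 30 min at room temperature.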
Assay [10] can be described thus: p53 small molecule agonists, cell-based qHTS assay (AID 1963582; active = well fitted activation curve with a large enough effect in the signal ratio in the repeat runs, not every such curve was filed as active; the % refers to the signal ratio). The essentials:
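p53RE-bla reporter cells, compounds added in DMSO after 5 h plating, incubated 16 h at 37 C. Beta-lactamase read via 2 h room-temperature LiveBLAzer B/G FRET substrate, fluorescence intensity.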

In assay [11] the target is 5-hydroxytryptamine receptor 2A (Homo sapiens) (UniProt P28223). As to the kind of experiment: 5-hydroxytryptamine receptor 2A (HTR2A) small molecule antagonists, cell-based qHTS assay (AID 1963586). Note: nearly all actives have a fitted effect of over 45% in size. The essentials: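 Antagonist-mode intracellular calcium assay: DOI (4 nM) added after 5 min compound pre-incubation at room temperature to dye-loaded HTR2A-CHO cells. Fluorescence followed for 3 min, sampled every second.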
Sequence of 5-hydroxytryptamine receptor 2A (Homo sapiens) (P28223 whole entry, looked up): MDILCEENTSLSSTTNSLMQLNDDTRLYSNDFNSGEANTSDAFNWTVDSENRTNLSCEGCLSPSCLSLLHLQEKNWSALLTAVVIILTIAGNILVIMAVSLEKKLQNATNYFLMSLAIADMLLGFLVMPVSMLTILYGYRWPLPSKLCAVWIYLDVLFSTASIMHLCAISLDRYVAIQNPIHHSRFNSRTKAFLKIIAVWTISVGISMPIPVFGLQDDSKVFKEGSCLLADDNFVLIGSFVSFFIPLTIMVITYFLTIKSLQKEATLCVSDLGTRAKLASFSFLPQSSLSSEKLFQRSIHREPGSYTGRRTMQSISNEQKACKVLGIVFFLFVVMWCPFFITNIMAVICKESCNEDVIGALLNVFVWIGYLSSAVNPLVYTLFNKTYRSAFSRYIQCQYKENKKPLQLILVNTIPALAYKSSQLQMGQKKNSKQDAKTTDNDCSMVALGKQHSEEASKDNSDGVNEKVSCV

Assay [12] has the same target. As to the kind of experiment: 5-hydroxytryptamine receptor 2A (HTR2A) small molecule agonists, cell-based qHTS assay (AID 1963587). Note: nearly all actives have a fitted effect of over 30% in size. The essentials:
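Kinetic calcium-flux fluorescence (2 min, 1 sec intervals) after compound addition in agonist mode. HTR2A-CHO cells were cultured 18 h, then dye-loaded 1 h at 37 C.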

Assay [13] deals with Muscarinic acetylcholine receptor M1 (Homo sapiens) (UniProt P11229). As to the kind of experiment: Cholinergic receptor muscarinic 1 (CHRM1) small molecule antagonists, cell-based qHTS assay (AID 1963588). Note: nearly all actives have a fitted effect of over 40% in size. The essentials: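 CHRM1-CHO calcium-flux assay, antagonist mode. Cells were seeded 18 h, dye-loaded 1 h at 37 C and given compound for 5 min at RT, then acetylcholine was added at 50nM. FDSS fluorescence was read 3 min; 15 concentrations, three runs.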
Sequence of Muscarinic acetylcholine receptor M1 (Homo sapiens) (P11229 whole entry, looked up): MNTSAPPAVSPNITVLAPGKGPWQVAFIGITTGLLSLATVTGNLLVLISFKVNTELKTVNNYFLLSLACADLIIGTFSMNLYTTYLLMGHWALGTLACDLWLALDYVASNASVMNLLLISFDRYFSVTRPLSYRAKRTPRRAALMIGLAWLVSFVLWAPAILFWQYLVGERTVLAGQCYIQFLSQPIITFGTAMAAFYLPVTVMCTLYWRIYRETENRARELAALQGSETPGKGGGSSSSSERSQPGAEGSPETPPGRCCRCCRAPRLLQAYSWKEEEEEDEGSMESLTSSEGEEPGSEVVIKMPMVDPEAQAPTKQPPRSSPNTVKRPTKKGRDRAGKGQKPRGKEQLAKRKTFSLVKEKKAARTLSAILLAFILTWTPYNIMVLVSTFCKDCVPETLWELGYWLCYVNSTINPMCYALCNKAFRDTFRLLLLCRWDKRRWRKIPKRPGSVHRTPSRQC

Assay [14] can be described thus: cAMP Responsive Elements (CRE) small molecule agonists, cell-based qHTS assay (AID 1963590). The essentials:
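CRE-bla HEK 293T cells, 2,000/well in DMEM with 10% dialyzed FBS and 25 mM HEPES, pre-incubated 18 h at 37 C, then exposed to compound 3 h at 37 C. Beta-lactamase reporter read with LiveBLAzer B/G FRET substrate after 2 h at room temperature.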

The nature of assay [15]: cAMP Responsive Elements (CRE) small molecule antagonists, cell-based qHTS assay (AID 1963591; active = well fitted inhibition curve with a large enough effect in the signal ratio in the repeat runs, not every such curve was filed as active; the % refers to the signal ratio). The essentials:
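CRE-bla HEK293T cells plated 18 h, then given compound plus NKH477 at 0.25 uM final for 3 h at 37C. Beta-lactamase reporter read with LiveBLAzer B/G FRET substrate after 2 h at room temperature.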

Assay [16] concerns the target Beta-2 adrenergic receptor (Homo sapiens) (UniProt P07550). As to the kind of experiment: Adrenergic beta2 receptor (ADRB2) small molecule antagonists, cell-based qHTS assay (AID 1963592). Note: series mostly up to about 92 µM; nearly all actives have a fitted effect of over 50% in size. The essentials:
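Cells (CHO, stable ADRB2 overexpression) incubated 18-20hr at 37C; compounds added from DMSO; agonist mix (1nM isoproterenol, 100uM IBMX, 25uM Ro-20-1724) added; 0.5hr RT; d2-cAMP and anti-cAMP-cryptate added; 1hr RT; 665/615 nm read.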

Assay [17] concerns the target D(2) dopamine receptor (Homo sapiens) (UniProt P14416). The assay can be described thus: Dopamine D2 receptor (DRD2) small molecule agonists, cell-based qHTS assay (AID 1963594). Note: nearly all actives have a fitted effect of over 35% in size. The essentials: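 cAMP accumulation in DRD2-HEK293 cells measured by HTRF after 1 h detection; compounds added 10 min before NKH477 (200nM […]) forskolin-analogue stimulation, 30 min at room temperature, with Ro20-1724 present at 0.1 mM final.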

The target is the same in assay [18]. The assay can be described thus: Dopamine D2 receptor (DRD2) small molecule antagonists, cell-based qHTS assay (AID 1963595; active = well fitted inhibition curve with a large enough effect in the signal ratio in the repeat runs, with a control signal flat; the % refers to the signal ratio). Put shortly: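 Antagonist mode in DRD2-HEK293 cells: after compound addition with 0.1 mM Ro20-1724, cells received quinpirole (12 nM) and NKH477 (200 nM) for 30 min at room temperature; HTRF cAMP read after 1 h detection.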
In assay [19] the target is Muscarinic acetylcholine receptor M1 (Homo sapiens) (UniProt P11229). As to the kind of experiment: Cholinergic receptor muscarinic 1 (CHRM1) small molecule agonists, cell-based qHTS assay (AID 1963589). Note: nearly all actives have a fitted effect of over 35% in size. The essentials:
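CHO cells stably expressing human CHRM1 were loaded with calcium dye for 1 h at 37 C, then compound was added in agonist mode. Intracellular calcium fluorescence was followed kinetically at 1 s intervals. Fifteen concentrations were tested in three independent runs.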

Assay [20] is described as follows: p53 small molecule agonists, cell-based qHTS assay with rat liver microsomes: qHTS cell viability counter screen (AID 1963580). Note: nearly all actives have a fitted effect of over 45% in size. Put shortly:
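Intracellular ATP, by CellTiter-Glo luminescence, defines viability. HCT-116 p53RE-bla cells, 4,000 per well, were compound-treated in the presence of rat liver microsomes and NADPH for 16 h at 37 C.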

Sequence of D(2) dopamine receptor (Homo sapiens) (P14416 whole entry, looked up): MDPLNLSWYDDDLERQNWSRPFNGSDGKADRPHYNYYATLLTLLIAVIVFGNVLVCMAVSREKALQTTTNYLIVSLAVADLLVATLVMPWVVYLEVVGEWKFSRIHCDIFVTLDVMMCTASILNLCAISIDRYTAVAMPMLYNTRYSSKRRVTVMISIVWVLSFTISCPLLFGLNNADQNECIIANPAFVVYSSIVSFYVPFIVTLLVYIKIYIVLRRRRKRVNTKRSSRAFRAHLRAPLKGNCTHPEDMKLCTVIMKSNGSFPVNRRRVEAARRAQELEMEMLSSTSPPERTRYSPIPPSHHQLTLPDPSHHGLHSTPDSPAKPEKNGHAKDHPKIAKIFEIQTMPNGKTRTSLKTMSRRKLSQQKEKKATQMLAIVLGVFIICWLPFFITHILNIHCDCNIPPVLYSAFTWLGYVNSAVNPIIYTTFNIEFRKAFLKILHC
Sequence of Gonadotropin-releasing hormone receptor (Homo sapiens) (P30968 whole entry, looked up): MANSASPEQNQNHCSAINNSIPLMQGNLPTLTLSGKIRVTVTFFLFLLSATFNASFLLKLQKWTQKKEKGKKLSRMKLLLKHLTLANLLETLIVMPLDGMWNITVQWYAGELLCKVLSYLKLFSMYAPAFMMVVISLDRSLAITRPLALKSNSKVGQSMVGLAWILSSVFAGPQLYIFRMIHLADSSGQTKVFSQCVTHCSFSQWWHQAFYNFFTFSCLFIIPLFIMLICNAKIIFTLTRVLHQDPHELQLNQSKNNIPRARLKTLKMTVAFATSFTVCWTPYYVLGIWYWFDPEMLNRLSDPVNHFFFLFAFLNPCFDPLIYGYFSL
Sequence of KiSS-1 receptor (Homo sapiens) (Q969F8 whole entry, looked up): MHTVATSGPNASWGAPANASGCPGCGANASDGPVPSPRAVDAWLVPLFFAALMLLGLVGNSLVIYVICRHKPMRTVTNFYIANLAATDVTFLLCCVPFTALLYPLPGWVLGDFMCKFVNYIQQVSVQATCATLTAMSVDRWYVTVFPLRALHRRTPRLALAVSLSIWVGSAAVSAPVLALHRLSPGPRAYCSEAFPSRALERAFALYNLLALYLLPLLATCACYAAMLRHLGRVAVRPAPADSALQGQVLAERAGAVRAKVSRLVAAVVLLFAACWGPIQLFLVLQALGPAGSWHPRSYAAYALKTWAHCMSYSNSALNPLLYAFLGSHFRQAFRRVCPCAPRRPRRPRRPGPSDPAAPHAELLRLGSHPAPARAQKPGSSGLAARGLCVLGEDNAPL
Sequence of Beta-2 adrenergic receptor (Homo sapiens) (P07550 whole entry, looked up): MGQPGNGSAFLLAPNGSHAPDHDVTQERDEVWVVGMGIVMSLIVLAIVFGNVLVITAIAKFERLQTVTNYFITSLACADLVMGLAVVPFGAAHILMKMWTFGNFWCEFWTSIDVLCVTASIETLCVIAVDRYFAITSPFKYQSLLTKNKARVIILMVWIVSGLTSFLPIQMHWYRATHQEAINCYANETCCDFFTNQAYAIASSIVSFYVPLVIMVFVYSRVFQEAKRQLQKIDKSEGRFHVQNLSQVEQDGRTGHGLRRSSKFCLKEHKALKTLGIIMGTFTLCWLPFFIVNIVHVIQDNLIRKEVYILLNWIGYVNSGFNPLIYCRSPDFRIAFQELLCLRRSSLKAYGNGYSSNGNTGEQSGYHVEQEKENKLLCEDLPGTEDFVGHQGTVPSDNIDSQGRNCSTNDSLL

As to `C=CCOC(N)=O`, the Potency entry in assay [1], in assay [2], in assay [3], in assay [4], in assay [5] and in assay [6] was “inactive” each time. In addition, the Potency entry in [7], in [8], in assay [9], in [10], in [11] and in [12] was “inactive” in each case. Besides, the Potency result in assay [13], in [14], in [15], in assay [16], in [17] and in [18] was “inactive” each time.

Regarding `O=C(Cc1ccccc1)c1ccccc1`, the Potency result in [1], in [2], in assay [3], in assay [4], in assay [5] and in [6] was “inactive” each time. Besides, the Potency entry in assay [7], in assay [8], in assay [9], in assay [10], in [11] and in [12] was “inactive” throughout. For the same compound, the Potency result in assay [13], in [19], in assay [14], in assay [15], in assay [16] and in [17] was “inactive” throughout. The Potency entry in assay [18] was “inactive”.

With `CN(C)[C@@H]1C(=O)C(C(N)=O)=C(O)[C@@]2(O)C(=O)C3=C(O)c4c(O)cccc4[C@@](C)(O)[C@H]3C[C@@H]12`, the Potency result in assay [1], in assay [2], in assay [3], in [4], in [5] and in assay [6] was “inactive” throughout. In addition, the Potency result in [7], in assay [8], in [9], in assay [10], in [11] and in assay [12] was “inactive” in each case. In addition, the Potency result in [13], in [19], in [14], in assay [16], in assay [17] and in assay [18] was “inactive” each time.

Turning to `CCCCC(CC)CO[N+](=O)[O-]` (configuration not stated), the Potency result in assay [1], in assay [2], in assay [3], in [4], in assay [5] and in assay [6] was “inactive” in each case. Also, the Potency result in assay [7], in [8], in assay [20], in [10], in assay [11] and in assay [12] was “inactive” throughout. Besides, the Potency result in [13], in [19], in assay [16] and in [17] was “inactive” in each case.

As for `Cc1cnc(C2=NC(C)(C(C)C)C(=O)N2)c(C(=O)O)c1` (configuration not stated), the Potency entry in [1], in [2], in assay [3], in assay [4], in assay [5] and in assay [6] was “inactive” in each case. Besides, the Potency result in assay [7], in assay [8], in assay [9], in assay [10], in assay [11] and in assay [12] was “inactive” in each case. For the same compound, the Potency result in [13], in assay [19], in assay [14], in assay [15], in assay [16] and in [17] was “inactive” each time. In addition, in assay [18], the Potency entry is “inactive”.

For `NNC(N)=S`, the results for the Potency in assay [1] and in assay [2] were 16 µM (active) and 21.7 µM (active), respectively. The Potency result in assay [3], in [4], in [5], in [6], in [7] and in [8] was “inactive” each time. Also, the Potency result in assay [9], in assay [10], in [11], in assay [12], in assay [13] and in assay [19] was “inactive” throughout. The Potency result in assay [14], in assay [16], in assay [17] and in assay [18] was “inactive” each time.

`COc1ccc(C=O)cc1OC`: the Potency entry in assay [1], in assay [3], in assay [4], in [5], in assay [6] and in assay [7] was “inactive” throughout. Further, the Potency result in assay [8], in assay [9], in [10], in assay [12], in assay [13] and in assay [19] was “inactive” throughout. Moreover, the Potency result in [14], in assay [15], in assay [16], in [17] and in assay [18] was “inactive” each time. For the same compound, the Potency in assay [2] is 69.3 µM (active) and inactive.

Regarding `Cc1cc(N=Nc2ccccc2C)ccc1N`, the Potency in assay [1] was 54.5 µM (active) and inactive. Besides, the Potency entry in assay [2], in [3], in assay [4], in assay [5], in assay [6] and in [7] was “inactive” throughout. Further, the Potency entry in [8], in [20], in assay [10], in assay [11], in assay [12] and in assay [13] was “inactive” throughout. In addition, the Potency result in [16], in assay [17] and in [18] was “inactive” each time.
